Measured values reported in PubChem BioAssay (EPA / NIEHS).
Calls of active or inactive are those of the source. The calls were made as follows: active = hit-call score of the fitted dose curve at least 0.9, where 1 is the maximum; inactive = score below 0.9.

Experiment: ATG_Ets_CIS: Attagene CIS-FACTORIAL HepG2 Assay for human Erythroblast Transformation Specific (ETS) (AID 2282941)
Details: HepG2 ETS cis-reporter transcription, actives raise or lower the signal
How it was run: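 Multiplexed reporter transcript profiling: HepG2, 24 h treatment, total RNA to cDNA, PCR, 6-FAM labelling, HpaI cut, capillary electrophoresis. Gain- or loss-of-signal fitted against DMSO.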

outcome, inactive:
O=C(O)CC(O)C(=O)O (centres undefined)
CC(C)=CCCC(C)=CC=O
C=CC(=C)CCC=C(C)C
CC[C@H]1OC(=O)[C@H](C)[C@@H](O[C@H]2C[C@@](C)(OC)[C@@H](O)[C@H](C)O2)[C@H](C)[C@@H](O[C@@H]2O[C@H](C)C[C@H](N(C)C)[C@H]2O)[C@](C)(O)C[C@@H](C)C(=O)[C@H](C)[C@@H](O)[C@]1(C)O
O=C1CCC(N2C(=O)c3ccccc3C2=O)C(=O)N1 (centres undefined)
C[C@](N)(Cc1ccc(O)c(O)c1)C(=O)O
Nc1cccc(N)c1
Cn1c(=O)c2c(ncn2C)n(C)c1=O
Nc1nc2ncc(CNc3ccc(C(=O)N[C@@H](CCC(=O)O)C(=O)O)cc3)nc2c(=O)[nH]1
CC(=O)OCCC(C)C
CCCC(=O)OCC
COc1cccc(-c2ccc(/C=C\CN3CCCCCC3)cc2Cl)c1
O=C(OC[C@H]1O[C@@H](OC(=O)c2cc(O)c(O)c(OC(=O)c3cc(O)c(O)c(O)c3)c2)[C@H](OC(=O)c2cc(O)c(O)c(OC(=O)c3cc(O)c(O)c(O)c3)c2)[C@@H](OC(=O)c2cc(O)c(O)c(OC(=O)c3cc(O)c(O)c(O)c3)c2)[C@@H]1OC(=O)c1cc(O)c(O)c(OC(=O)c2cc(O)c(O)c(O)c2)c1)c1cc(O)c(O)c(OC(=O)c2cc(O)c(O)c(O)c2)c1
CCOCCOCCOCCO
O=C(O)c1cccc(N(Cc2cccnc2)c2ccc(OC(F)F)c(OC(F)F)c2)c1
Cn1c(=O)cc(Oc2ccc(F)cc2F)c2cnc(NCC(C)(C)O)nc21
CC(C)CC(C)(O)C#CC(C)(O)CC(C)C (centres undefined)
CC(C)=CCC/C(C)=C\CO
Cc1ccc(S(=O)(=O)O)cc1C
CC(=O)c1ccc2c(c1)[C@H](NC(=O)c1ccc(F)cc1)[C@@H](O)C(C)(C)O2
C=CCCCCCCCCC(=O)O
O=C(O)c1cccc(Oc2ccccc2)c1
C1N2CN3CN1CN(C2)C3
CC1=CC(=O)CC(C)(C)C1
CNS(=O)(=O)c1cc(C(=O)N2CCC(CCN3C4CCC3CC(n3c(C)nc5ccccc53)C4)(c3cccc(F)c3)CC2)c(Cl)cc1F (centres undefined)
O=C(O)CCN(C1(C(=O)NO)CCCC1)S(=O)(=O)c1ccc(Oc2ccc(F)cc2)cc1
On1ccccc1=S
CCn1nc(Cc2ccccc2)cc1C1CCN(C[C@H]2C[C@H](N(C)[C@@H](C(=O)O)C(C)C)C[C@@H]2c2cccc(F)c2)CC1

AC50, active:
O=P(OC(CCl)CCl)(OC(CCl)CCl)OC(CCl)CCl 156 µM
